Data reported in the supplement of paper PMC6522484.
Several values for one entry are separate records, joined by “and”; a condition that tells them apart may be missing. Equal entries are not always repeated. Structures can show the parent of a compound that is named as a salt. ± gives the standard deviation of the averaged measurements.

How the values were obtained:
DLD1 [1] = test: cell viability (CellTiter-Glo) relative to plate median (fraction of plate median); higher = more viable cells; details: 5 µM; treatment time 24 h; reporter: 7TFP
Outline: (§1)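 Luminescence, normalised well by well to the plate median, is tabulated as a mean of independent replicates. There were two replicates, run on colorectal cancer lines stably transduced with lentiviral TCF/Wnt firefly luciferase reporters and dosed with library compounds at a final 5 µM for 24 h. Readouts were firefly luciferase or CellTiterGlo on parallel plates.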

HCT116 = test: as above; details: 5 µM; treatment time 24 h; reporter: TCF4/Wnt
Outline: as §1

SW480 [2] = test: as above; details: 5 µM; treatment time 24 h; reporter: 7TFP
Outline: as §1

DLD1 [3] = test: TCF/Wnt firefly luciferase reporter signal relative to plate median (fraction of plate median); higher = higher Wnt reporter signal; details: 5 µM; treatment time 24 h; reporter: 7TFP
Outline: as §1

SW480 [4] = test: as above; details: 5 µM; treatment time 24 h; reporter: 7TFP
Outline: as §1

Compound	cell viability (DLD1 [1])	cell viability (HCT116)	cell viability (SW480 [2])	TCF/Wnt firefly luciferase reporter signal (DLD1 [3])	TCF/Wnt firefly luciferase reporter signal (SW480 [4])
CNCCC=C1c2ccccc2CCc2ccccc21	0.9585 ± 0.00071	0.979 ± 0.12	0.972 ± 0.0057	1.02 ± 0.079	1.04 ± 0.12
CN(N=O)C(=O)N[C@H]1C(O)O[C@H](CO)[C@@H](O)[C@@H]1O (mixture of isomers)	0.999 ± 0.03	1.03 ± 0.064	1.08 ± 0.021	0.962 ± 0.15	1.005 ± 0.0071
COc1ccc2c(C)cc(=O)oc2c1	0.974 ± 0.027	0.962 ± 0.022	0.939 ± 0.0071	0.803 ± 0.14	0.869 ± 0.099
CCn1cc(C(=O)O)c(=O)c2ccc(C)nc21	0.975 ± 0.16	0.9905 ± 0.0078	0.975 ± 0.016	1.07 ± 0.12	1.02 ± 0.028
CC(=O)Oc1cc(C)c2c(c1C=O)Oc1c(c(C)c(OC(C)=O)c3c1C(OC(C)=O)OC3=O)OC2=O (stereo not given)	1.025 ± 0.0071	0.949 ± 0.039	1.04 ± 0.063	0.875 ± 0.084	1.01 ± 0.099
O=C1c2c(O)cccc2Cc2cccc(O)c21	0.945 ± 0.025	1.02 ± 0.074	1.08 ± 0.05	0.988 ± 0.031	0.933 ± 0.017
CCCCNC(=O)NS(=O)(=O)c1ccc(C)cc1	0.85 ± 0.14	0.982 ± 0.054	0.987 ± 0.033	0.931 ± 0.097	1.005 ± 0.0071
COc1ccc(C2CNC(=O)C2)cc1OC1CCCC1 (stereo not given)	0.992 ± 0.011	0.989 ± 0.059	0.968 ± 0.0099	1.04 ± 0.18	1.06 ± 0.021
Cc1cc(/C=C/c2ccc3cc(N(C)C)ccc3[n+]2C)c(C)n1-c1ccccc1	0.899 ± 0.057	0.592 ± 0.17	0.852 ± 0.08	0.774 ± 0.1	0.588 ± 0.085
C=CC(N)CCC(=O)O (stereo not given)	1.06 ± 0.021	0.934 ± 0.086	1.06	0.952 ± 0.21	1.06 ± 0.092
Cc1onc(-c2ccccc2Cl)c1C(=O)N[C@@H]1C(=O)N2[C@@H]1SC(C)(C)[C@@H]2C(=O)O	1.02 ± 0.17	1.02 ± 0.06	0.994 ± 0.037	1.02 ± 0.035	0.952 ± 0.058
O=C(O)c1cc2cc(F)ccc2[nH]1	1.02 ± 0.053	1.115 ± 0.0071	1.07 ± 0.085	0.963 ± 0.0057	1.08 ± 0.085
O=c1ccc2ccc(O)cc2o1	0.995 ± 0.036	0.972 ± 0.014	1.03 ± 0.028	0.936 ± 0.13	0.935 ± 0.042
O=C(Oc1cccc2cccnc12)c1ccccc1	0.999 ± 0.044	0.891 ± 0.029	1.03 ± 0.035	0.856 ± 0.071	0.871 ± 0.025
COc1cc(O)c2c(=O)cc(-c3ccc(OC)c(-c4c(O)cc(O)c5c(=O)cc(-c6ccc(O)cc6)oc45)c3)oc2c1 [GINKGETIN, K salt]	0.994 ± 0.079	0.899 ± 0.04	0.9925 ± 0.0092	1.1 ± 0.15	1.16 ± 0.2
CC(C(=O)O)c1cccc(C(=O)c2ccccc2)c1 (stereo not given)	1.14 ± 0.13	0.931 ± 0.035	1.04 ± 0.028	0.9355 ± 0.0064	1.03 ± 0.014
CC(C)(C)NCC(O)c1ccc(O)c(CO)c1 (stereo not given)	0.952 ± 0.096	1.07 ± 0.092	0.922 ± 0.0057	1.06 ± 0.014	0.995 ± 0.14
CCCc1cc(OC)c2c(c1)OCO2	0.961 ± 0.11	0.939 ± 0.014	0.976 ± 0.049	0.958 ± 0.034	0.964 ± 0.065
CC(C(=O)O)[C@H]1CCC2C3CC=C4C[C@@H](O)CC[C@]4(C)C3CC[C@@]21C (stereo partly drawn) [3beta-HYDROXY-23,24-BISNORCHOL-5-ENIC ACID]	1.09 ± 0.057	1.05 ± 0.071	0.999 ± 0.016	1.01 ± 0.021	1.09 ± 0.028
CNC[C@H](O)c1cccc(O)c1	1.02 ± 0.033	1.09 ± 0.064	0.955 ± 0.062	1.02 ± 0.13	1.075 ± 0.0071
CCN(CC)CCNC(=O)c1cc(S(C)(=O)=O)ccc1OC	0.99 ± 0.13	1.025 ± 0.0071	1 ± 0.023	0.971 ± 0.084	0.925 ± 0.039
NC(N)=O	1.03 ± 0.014	0.988 ± 0.088	0.999 ± 0.044	0.898 ± 0.0028	0.934 ± 0.076
CC1Cc2ccccc2N1NC(=O)c1ccc(Cl)c(S(N)(=O)=O)c1 (stereo not given)	1.01 ± 0.069	1.1 ± 0.028	1 ± 0.013	0.967 ± 0.13	1.055 ± 0.0071
CC(=O)Oc1cc(C)c2c(c1C(OC(C)=O)OC(C)=O)Oc1c(c(C)c(OC(C)=O)c3c1C(OC(C)=O)OC3=O)OC2=O (stereo not given)	0.969 ± 0.044	0.975 ± 0.025	0.943 ± 0.064	0.993 ± 0.081	1.18 ± 0.099
CC(C)/C(O)=C1/C(=O)O[C@@H](c2ccoc2)[C@]2(C)C(O)[C@@H](O)[C@@]34OC5(C)OC67CC(C)(C(O)[C@]6(O)[C@@H](O)[C@]3(O5)C12)[C@H](CC(=O)O)[C@]74C (stereo not given in full)	0.869 ± 0.11	0.985 ± 0.05	1 ± 0.026	1.04 ± 0.028	1.02 ± 0.042
COc1ccccc1OCC(O)CN1CCN(CC(=O)Nc2c(C)cccc2C)CC1 (stereo not given)	0.977 ± 0.018	0.927 ± 0.018	0.944 ± 0.013	1.04 ± 0.028	0.881 ± 0.0092
Cc1ccccc1OCC(O)CO (stereo not given)	0.958 ± 0.042	0.983 ± 0.0099	0.999 ± 0.03	1.02 ± 0.15	1.04 ± 0.014
O=C(O)CCCc1ccccc1	1.03 and 0.95	0.968 and 0.85	0.993 and 1	1.15 and 1.08	1.01 and 1.04
C[C@H](CCC(=O)O)[C@H]1CC[C@H]2[C@@H]3[C@H](O)C[C@@H]4C[C@H](O)CC[C@]4(C)[C@H]3CC[C@]12C	1 ± 0.021	1.01 ± 0.22	1.025 ± 0.0071	0.949 ± 0.038	1.1 ± 0.028
NCCS(=O)(=O)O	1.04 ± 0.021	1.01 ± 0.061	0.978 ± 0.02	0.9735 ± 0.00071	1 ± 0.037
